# Reference: PubChem BioAssay (NCI)
# This is part of a sample that, as a whole, favours compounds with a hit. Of some 83,000 tested, about 20% had one in any assay.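 Step 1: grow cells in 96-well plates. Step 2: add test compound at a single concentration. Step 3: incubate 48 h. Step 4: record percent growth.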 Values without a mark were called inactive. The source made the active and inactive calls. How the source made its calls: active means growth percent below 10; inactive means the rest.
# System: MDA-MB-435 melanoma
# Test: NCI-60 one-dose screen, 48 h (100 = growth as untreated, 0 = no growth, -100 = all killed)
# Conditions: 10 µM unless noted
row,Structure (SMILES),growth
1,CCOC(=O)C1=C(C)NC(SCc2nnc(-c3ccc(Cl)cc3)o2)=NC1c1ccc(Cl)cc1 (stereo not drawn),69.6%
2,O=Cc1ccc2nc(C(Cl)(Cl)Cl)ccc2c1,99.6%
3,CCCc1n(Cc2ccc3ccccc3c2)c2ccccc2[n+]1Cc1ccc2ccccc2c1,-82.8% (active)
4,CC(CN1CCN(CCOCCO)CC1)CN1c2ccccc2Sc2ccc(Cl)cc21 (stereo not drawn),22.4%
5,Clc1ccc(Nc2ncnc3c2sc2ncccc23)c(Cl)c1,36.3%
6,COc1ccc(/C=C(/C(=O)N2CCN(c3ccccc3)CC2)c2cc(OC)c(OC)c(OC)c2)cc1O,-52.8% (active)
7,C#CCNC(=S)N/N=C(\C)c1ccccn1,33.1%
8,CC(C)NC(=O)OCC#CCOC(=O)NC(C)C,110%
9,Cc1cc(C)c2c(n1)sc1c(Nc3ccc(Cl)cc3Cl)ncnc12,36%
10,CCCCn1cnc(-c2cc(-c3ccccc3)cc(C(F)(F)F)c2)n1,105%
11,O=C1c2ccccc2C(=O)c2c1oc1ccc3ccccc3c21,91.3%
12,COC1=CC(c2ccc[nH]2)=N/C1=C\c1[nH]c(C)c(C(=O)CCCCCCCCC(=O)O[C@H]2CC[C@H]3C4CCc5cc(O)ccc5C4CC[C@]23C)c1C (stereo partly drawn),14.3%
13,CCSc1ccc([C@@H]2[C@@H](N)C(=O)N2c2cc(OC)c(OC)c(OC)c2)cc1,-59.7% (active)
14,COc1ccc2[nH]cc(C(c3ccc(Cl)cc3)N3CCCC3)c2c1 (stereo not drawn),105%
15,Oc1[nH]c2ccc(Cl)cc2c1/C=c1/ccc2c(c1)N=C(c1ccc(F)cc1)N=2,-44% (active)
16,COc1cc(-c2csc(NC(=O)Nc3cccc(C(F)(F)F)c3)n2)cc(OC)c1OC,57.1%
17,O=C(Cc1ccc(Nc2ccnc(C(F)(F)F)c2)cc1)N/N=C/c1ccccc1O,34.7%
18,COc1ccc2nc(C)cc(Nc3ccccc3O)c2c1,64.4%
19,C[C@]12CCc3nc(Nc4ccc(O)cc4)sc3C1=CC[C@@H]1[C@@H]2CC[C@]2(C)/C(=N/NC(N)=S)CC[C@@H]12,-68.5% (active)

row,Structure (SMILES),growth
1,CN(C)CCOc1nc2c3cccnc3cc(-c3cccc(Cl)c3)c2c2ncccc12,-59.6% (active)
2,Oc1[nH]c2ccccc2c1/C=c1/ccc2c(c1)N=C(c1ccc(C(F)(F)F)cc1)N=2,32.5%
3,COc1ccc(/C(=C\c2ccc3c(c2)OCO3)C(=O)Nc2nc3ccc(F)cc3s2)cc1OC,99.8%
4,O=C(Nc1ccccc1Cl)Oc1ccc2ccccc2c1,105%
5,Nc1nc2c(c3ncccc13)C(c1ccccc1)Cc1ncccc1-2 (stereo not drawn),-0.757% (active)
6,COc1ccccc1NC(=O)OCC12COCN1COC2,102%
7,COc1cc2c(cc1C)NC(=O)/C2=C\c1c[nH]c2ccccc12,68.8%
8,C=C(C)[C@@H]1CC[C@]2(C)[C@H](CC=C3[C@@H]4C[C@](C)(C(=O)N5CCN(C)CC5)CC[C@]4(C)CC[C@]32C)[C@@]1(C)CCC#N,51.3%
9,COc1ccc(NC(=O)/C=C/c2ccc(Cl)c(Cl)c2)cn1,91.1%
10,CC(C)c1[nH]ncc1-c1nc2ccc3[nH]ncc3c2c2c1CCCC2,53.8%
11,COc1ccc(NC(=O)c2ccc(C(F)(F)F)nc2Nc2ccc(Cl)cc2C)cc1Cl,18.6%
12,NCCCOc1cc2ccccc2cc1C(=O)NCCCOc1cc2ccccc2cc1C(=O)Nc1ccc(Cl)cc1O,-85.5% (active)
13,C/C=C(\C)C(C(=O)NC1CCCCC1)N(C(=O)C1CCc2cc(F)ccc2O1)c1ccc([N+](=O)[O-])cc1 (stereo not drawn),87.7%
14,O=C(Cn1nncc1CN1C(=O)CSC1=O)Nc1ccc(F)cc1,100%
15,CCC(C)C1NC(=O)c2nc(oc2-c2ccccc2)-c2csc(n2)-c2csc(n2)-c2nc(oc2C)-c2coc(n2)CNC(=O)C(C(C)CC)NC1=O (stereo not drawn),-87.5% (active)
16,C=CCn1c(C)nc2cc(Nc3nc(N4CCCC4)nc4nc[nH]c34)ccc21,9.16% (active)
17,Clc1ccc(Nc2ncnc3c2sc2ncccc23)cc1,36.2%
18,Cc1ccc(NC(=O)c2nc(S(C)(=O)=O)oc2-c2ccc(F)cc2)cc1Nc1ccc2ncn(C)c(=O)c2c1,69.4%
19,CCCCNCC(O)c1cc(-c2ccc(C(F)(F)F)cc2)nc(-c2ccc(C(F)(F)F)cc2)c1 (stereo not drawn),-68.6% (active)
